According to PubChem BioAssay (NCI):
Compounds without any hit were thinned out: in the full panel of roughly 83,000, 20% have a hit.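 Cells were grown in 96-well plates and exposed to the test compound at a single concentration for 48 hours; results are reported as percent growth, with values below 10 considered active.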 Values without a mark were called inactive. The source made the active and inactive calls.

Key:
Experiment in all cases: NCI-60 one-dose screen, 48 h (100 = growth as untreated, 0 = no growth, -100 = all killed)
Settings in all cases: 10 µM unless noted
SR leukemia = system: SR leukemia
RPMI-8226 leukemia = system: RPMI-8226 leukemia
OVCAR-8 ovarian = system: OVCAR-8 ovarian
OVCAR-5 ovarian = system: OVCAR-5 ovarian
SK-OV-3 ovarian = system: SK-OV-3 ovarian
IGROV1 ovarian = system: IGROV1 ovarian
OVCAR-3 ovarian = system: OVCAR-3 ovarian
HS 578T breast = system: HS 578T breast
NCI/ADR-RES ovarian = system: NCI/ADR-RES ovarian
T-47D breast = system: T-47D breast
BT-549 breast = system: BT-549 breast
MDA-MB-435 melanoma = system: MDA-MB-435 melanoma
SW-620 colon = system: SW-620 colon
MCF7 breast = system: MCF7 breast
HCT-116 colon = system: HCT-116 colon
HCC-2998 colon = system: HCC-2998 colon
KM12 colon = system: KM12 colon
OVCAR-4 ovarian = system: OVCAR-4 ovarian

Compound | growth (SR leukemia) | growth (RPMI-8226 leukemia) | growth (OVCAR-8 ovarian) [%] | growth (OVCAR-5 ovarian) [%] | growth (SK-OV-3 ovarian) [%] | growth (IGROV1 ovarian) [%] | growth (OVCAR-3 ovarian) | growth (HS 578T breast) [%] | growth (NCI/ADR-RES ovarian) [%] | growth (T-47D breast) [%] | growth (BT-549 breast) [%] | growth (MDA-MB-435 melanoma) | growth (SW-620 colon) [%] | growth (MCF7 breast) [%] | growth (HCT-116 colon) | growth (HCC-2998 colon) | growth (KM12 colon) [%] | growth (OVCAR-4 ovarian) [%]
CCN(CC)c1ccc(/C=N/N=C(N)N)cc1 | 27.6% | 3.74% (active) | 62.6 | 79.8 | 37.6 | 63.3 | 4.63% (active) | 55.3 | 93 | 63.4 | 51.5 | -23% (active) | 19.3 | 15.4 | 32.5% | 85.5% | 25.2 | 
Cc1c(C(=O)Nc2ccccc2F)sc2c(=O)[nH]cnc12 | 28.5% | 96.7% | 97 | 123 | 97.5 | 76.4 | 93.7% | 98.2 | 66.2 | 90 | 85.3 | 6.84% (active) | 76.8 | 76.9 | 88.6% | 93.2% | 61.8 | 
O=[N+]([O-])c1ccc(N=Nc2c(NNc3ccc([N+](=O)[O-])cn3)cc(S(=O)(=O)O)c3ccccc23)nc1 | 47.2% | 90% | 67.5 | 91.4 | 78 | 84.9 |  |  | 79.5 | 90.9 | 81.7 | 90% | 83.1 | 85.9 | 69.6% | 87.1% | 87.6 | 
CCN(CC)CCNC(=O)n1cc(-c2ccncc2)c(-c2cc(Cl)cc(OC)c2)n1 | 51% |  | 27.7 | 88.4 | 47.8 | 86 | 94.3% | 88 | 86 | 87.3 | 95.6 | 83.5% | 100 | 87.7 | 85.5% | 113% | 98.3 | 70.4
CCCCCCCCCCCC1=NC(C)(C)CN1CC(C)O (stereo unspecified) | -61.4% (active) |  | 81.7 | 92.5 | 82.6 | 30 | 73.9% | 71.6 | 87 | 58.9 | 67.8 | -7.43% (active) | 52 | 25.8 | 22.8% | -60.8% (active) | 34 | 70.2
O=C(Nc1ccc(-n2ccc3c(NC(=O)c4ccccc4)nccc32)cc1)c1ccc(N2CCOCC2)c(C(F)(F)F)c1 | 0.458% (active) |  | 23.6 | 56.8 | 30.3 | 27.2 | 15.7% | 50 | 29 | 28.2 | 28.5 | 33.6% | 30.5 | 23.2 | 6.59% (active) | 40.8% | 22.7 | 59.8
CCOC(=O)Cc1cc(Br)c(OCc2ccccc2)c(Br)c1 | 84.5% |  | 95.5 | 85 | 109 | 85.6 | 113% | 101 | 102 | 85.6 | 98.3 | 96.3% | 113 | 107 | 93.8% | 98.5% | 107 | 94.5
CCN(CC)CCNC(=O)n1cc(-c2ccncc2)c(-c2ccc(Cl)c(OC)c2)n1 | 80.7% |  | 31 | 98.8 | 75.5 | 88.8 | 101% | 90.1 | 83.5 | 69.2 | 96.3 | 97.2% | 113 | 85.9 | 84% | 99% | 103 | 92.6
COc1ccc2c(c1)N(Cc1ccc(Cl)cc1)CCC2N1CCCC1=O (stereo unspecified) | 34.2% |  | 50 | 66 | 43.4 | 13.2 | 43.8% | 10.7 | 53.3 | 31.5 | 16.1 | 46.2% | 72.1 | 35.5 | 55.1% | 49.7% | 50.4 | 34
